According to PubChem BioAssay (Tox21):
Records with an inconclusive call do not appear. Where a call stands in place of a potency, no number is given. Active and inactive are the calls of the source. The call rests on the fitted dose curve; in most records, active means well fitted activation curve with a large enough effect in the signal ratio in the repeat runs (not every such curve was filed as active); inconclusive means weak or mixed curves; inactive means flat fitted curve, though single readings scatter; the % refers to the signal ratio.

Assay: qHTS assay to identify small molecule agonists of the TGF-beta/Smad signaling pathway (AID 1346859)
Conditions: SBE-bla HEK293T, TGF-beta/Smad beta-lactamase reporter, 5 h; series mostly up to 76.8 µM
Method in brief: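 SBE-bla HEK293T cells plated overnight, then compound exposure for 5 h at 37 C. Beta-lactamase reporter read with LiveBLAzer B/G FRET substrate after 2 h at room temperature, fluorescence at 405 nm excitation, 460/530 nm emission.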
Potency means the concentration at half of the fitted maximal effect.

Compound	Potency
COC(=O)c1nc(Cl)c(Cl)nc1N	23.9 µM (active)
Cc1c(C)c2c(c(C)c1OC(=O)CCC(=O)OCCO)CC[C@@](C)(CCC[C@H](C)CCC[C@H](C)CCCC(C)C)O2	inactive
CN1CC(=O)N2[C@H](c3ccc4c(c3)OCO4)c3[nH]c4ccccc4c3C[C@@H]2C1=O	inactive
CCOc1ccccc1O[C@H](c1ccccc1)[C@H]1CNCCO1	inactive
O=C=Nc1cccc(C(F)(F)F)c1	inactive
COc1cc(Nc2c(C#N)cnc3cc(OCCCN4CCN(C)CC4)c(OC)cc23)c(Cl)cc1Cl	inactive
CC(CN(C)C)C(C)(O)Cc1ccc(Cl)cc1 (stereo not given)	inactive
CCOC(=O)c1ccc(O)c(O)c1	inactive
OC1(c2ccccc2)CCNCC1	inactive
CC(C)C[C@H](NC(=O)[C@H](CCc1ccccc1)NC(=O)CN1CCOCC1)C(=O)N[C@@H](Cc1ccccc1)C(=O)N[C@@H](CC(C)C)C(=O)[C@@]1(C)CO1	inactive
COC(=O)C1=C(C)NC(C)=C(C(=O)O[C@@H]2CCCN(Cc3ccccc3)C2)[C@@H]1c1cccc([N+](=O)[O-])c1	inactive
CO/N=C(/C(=O)N[C@@H]1C(=O)N2C(C(=O)O)=C(COC(N)=O)CS[C@H]12)c1ccco1	inactive
Oc1c(I)cc(I)c2cccnc12	inactive
CC1(CN2CCC(n3c(=O)[nH]c4ccccc43)CC2)OCc2ccccc2-n2cccc21 (stereo not given)	inactive
OC[C@H]1O[C@@H](n2cnc3c(=S)nc[nH]c32)[C@H](O)[C@@H]1O	inactive
CCCCCCCCCI	inactive
O=C1NC(=O)c2cc([N+](=O)[O-])ccc21	inactive
Cc1cc2c(OCC(CNC(C)(C)C)OC(=O)c3ccccc3)cccc2[nH]1 (stereo not given)	inactive

Compound	Potency
CCOc1ccc(Cc2nccc3cc(OCC)c(OCC)cc23)cc1OCC	inactive
C[C@@]12CCC[C@H]1[C@@H]1CC[C@H]3C[C@@H](O)CC[C@]3(C)[C@H]1CC2	inactive
Cc1[nH]cnc1CN1CCc2c(c3ccccc3n2C)C1=O	inactive
C=C(C)[C@@H]1CCC2=CCC[C@@H](C)[C@]2(C)C1	inactive
Cc1cccc(O)c1N	inactive
Cc1ccccc1N=C(N)Nc1ccccc1C	inactive
O[C@@H]1CO[C@H]2[C@@H]1OC[C@@H]2O	inactive
CCC(=O)OC	inactive
CC1CC(C)C(=O)C1=O (stereo not given)	inactive
CC(C)(O)c1ccc(CNC(=O)c2cccnc2Oc2ccc3nonc3c2)cc1	inactive
NC1[C@H]2CN(c3nc4c(cc3F)c(=O)c(C(=O)O)cn4-c3ccc(F)cc3F)C[C@@H]12 (stereo not given in full)	inactive
CC1=C(CC=O)C(C)(C)CCC1	inactive
O=C(CCc1ccc(O)cc1)c1c(O)cc(O)cc1O	inactive
C[C@@H](O)[C@H]1C(=O)N2C(C(=O)O)=C([C@H]3CCCO3)S[C@H]12	inactive
O=C(OC(=O)c1ccccc1)c1ccccc1	inactive
C=CC(C)(CCC=C(C)C)OC(=O)CC(C)C (stereo not given)	inactive
CC=C(Cl)Cl	inactive
